Compound activity as filed in PubChem BioAssay.
Hits are enriched below; roughly 1.5% of the tested compounds scored in any of these assays.
PolyA inhibitor = inhibitors of polyadenylation in S. cerevisiae | activity score, % at 12 µM | 300,000 compounds, 0.02% hits | S. cerevisiae SKY197-pL101 polyadenylation reporter, beta-gal luminescence; efflux-impaired pdr1/pdr3 knockout yeast; score 100 = 6 SD above DMSO;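 active = lowest replicate activity score at least 50, where 100 means six control SD above control mean; inconclusive = lowest score under 50 but half or more replicates reach 50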;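 also: yeast exposed to compound for 9 h at 30 °C; higher score means more reporter readthrough which indicates perturbed polyadenylation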
Efflux pump mplx = antifungal efflux pump inhibition, Nile Red retention. 330,000 compounds, 0.44% hits. inhibition, % at 10 µM. AID 485275. S. cerevisiae Candida pump triplex;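 active = plate passing quality check with inhibition over a set limit, or well fluorescence over plate mean plus 4 SD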;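 also: Nile Red retained in pooled yeast measured as flow cytometry median fluorescence; 0% = buffer negative control and 100% = Enniatin B positive control; higher means more Nile Red kept so more efflux inhibition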
HDAC3 inh = human HDAC3 inhibition; inhibition, % at 8.3 µM; O15379; recombinant HDAC3, fluorogenic peptide/trypsin coupled, fluorescence; 320,000 compounds, 0.15% hits; in the data active = inhibition above about 26%, passing the limit was not always enough; inconclusive = no clear call, values can overlap the other calls
Target sequence (O15379 whole entry, looked up): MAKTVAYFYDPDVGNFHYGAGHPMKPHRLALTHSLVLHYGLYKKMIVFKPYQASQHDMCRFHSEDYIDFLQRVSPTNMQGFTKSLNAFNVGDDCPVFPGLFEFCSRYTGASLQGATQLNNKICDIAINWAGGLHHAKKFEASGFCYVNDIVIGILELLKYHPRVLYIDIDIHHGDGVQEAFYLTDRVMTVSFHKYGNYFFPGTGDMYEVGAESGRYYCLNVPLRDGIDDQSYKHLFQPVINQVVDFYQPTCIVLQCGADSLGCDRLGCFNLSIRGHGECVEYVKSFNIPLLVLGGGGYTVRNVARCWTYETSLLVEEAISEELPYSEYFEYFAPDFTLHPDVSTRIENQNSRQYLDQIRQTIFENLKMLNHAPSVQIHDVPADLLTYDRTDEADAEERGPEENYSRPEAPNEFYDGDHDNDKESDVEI
NALP3 yeast inh = inhibitors of NALP3 inflammasome in yeast | Yeast reconstituted NLRP3/ASC/caspase-1, beta-gal luminescence, 24 h | AID 2825 | inhibition, % at 10 µM | 330,000 compounds, 0.39% hits;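 active = inhibition of 50% or more; inactive = inhibition below 50%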;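 also: plate controls were induced DMSO wells for no effect and uninduced yeast grown without galactose for full effect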
NALP1 yeast inh = inhibitors of NALP1 inflammasome in yeast; inhibition, % at 10 µM; AID 2071; 280,000 compounds, 0.61% hits; S. cerevisiae NALP1/ASC/caspase-1 growth, X-gal OD620, 72 h; in the data active = inhibition mostly above about 24%, no sharp cut-off; inactive = mostly below about 32%
JMJD2C inh = blocks human GASC-1 demethylase activity. GST-JMJD2C(1-420) H3K9me3 demethylation, DELFIA europium. inhibition, % at 2.35 µM. 330,000 compounds, 0.069% hits. AID 2099;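 active = more than half of a compound's replicate wells show inhibition beyond 50%, single wells judged on their own value; inconclusive = some, but no more than half, of replicates pass 50% inhibition; inactive = no replicate passes 50% inhibition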;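 also: signal counts dimethyl H3K9 product captured on neutravidin plate; 0% = median of DMSO wells and 100% = 0.3 times that DMSO median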
The depositor's hits bear a star; ? = inconclusive; · = no result given.

SMILES | PolyA inhibitor | Efflux pump mplx | HDAC3 inh | NALP3 yeast inh | NALP1 yeast inh | JMJD2C inh
CC(=O)c1ccc(NS(=O)(=O)c2ccccc2)cc1 | 1 | 0 | 18 | 12 | 6 | -1
Cc1c(O)cc2n(c1=O)-c1ccccc1C2(C)C | 4 | 0 | -11 | 4 | 5 | 1
Cc1nc(NC(=O)CSC2=NCCS2)sc1C(=O)N(C)C | -7 | 0 | 4 | 4 | 22 | -1
CCOC(=O)c1ccc2c(c1)nc(-c1ccccn1)n2CC | -9 | 0 | 1 | 21 | 13 | 6
Cc1ccc(S(=O)(=O)N2CC3(C)CN(S(=O)(=O)c4ccc(C)cc4)CC(C)(C2)C3)cc1 | -2 | 0 | -1 | 16 | 6 | 4
COCCCN(C(=S)Nc1cc(Cl)cc(Cl)c1)C(C)c1ccncc1 (centres undefined) | -9 | 2 | 5 | -1 | 68* | 3
CC1CC(NC(=O)/C=C/C(=O)O)CC(C)(C)C1 (centres undefined) | 9 | 0 | -1 | 16 | 10 | 2
CCN(CC)C1CC(=O)N(c2cccc(C)c2)C1=O (centres undefined) | -9 | 0 | 1 | 22 | 90* | -11
Cc1cccc(N2C(=O)CC(Sc3nc(C)cc(C)n3)C2=O)c1 (centres undefined) | -1 | 0 | -2 | 4 | 0 | -6
CC1CCCN(S(=O)(=O)c2cc3c4c(c2)C(C)C(=O)N4CCC3)C1 (centres undefined) | -8 | 0 | 6 | 9 | 7 | 7
Cc1csc2c(N3CCCCC3)ncnc12 | 3 | 0 | 4 | 28 | 16 | -2
O=C(c1csc2c1CCCC2)n1cccn1 | 2 | 0 | 79* | 48 | · | -1
CC(=O)n1nc(-c2ccccc2)nc1NCc1cccs1 | -7 | 0 | 0 | 14 | 17 | 5
COc1cc(OC)cc(C(=O)O/N=C(\N)c2cccc(C)c2)c1 | -9 | 0 | 0 | 27 | 43* | -13
CSc1nsc(SCC(=O)NCc2ccccc2)n1 | 6 | 0 | 4 | 23 | 4 | -2
COc1ccc(NC(=O)/C(C#N)=C/c2cccnc2)c(OC)c1 | -5 | 0 | 12 | 22 | -12 | -4
O=C(c1ccco1)N1CCN(c2ccc(N3CCCCC3)nn2)CC1 | 2 | 0 | · | 5 | · | 9
Cn1c(-c2c(N)n(CCCc3ccccc3)c3nc4ccccc4nc23)nc2ccccc21 | 7 | · | · | · | 41* | 20
O=C(c1ccccc1F)n1c2c(c3ccccc31)CCCC2 | -13 | 0 | 7 | 16 | 14 | 8
Nc1c(-c2ccccc2)cnn1-c1ccccc1 | 14 | 0 | 2 | 15 | 10 | 6
Cc1ccc(CNC(=O)CCS(=O)(=O)c2ccc(Br)s2)cc1 | -16 | 0 | 0 | 8 | 43* | -2
CC[C@]1(c2ccccc2)C(=O)N(C(=O)OC)N1C(=O)OC | 2 | 0 | 44* | 17 | 26 | -1
Nc1nc(N)nc(-c2cc(O)ccc2O)n1 | · | 0 | ? | 18 | · | 4
NC(=O)CC(NC(=O)Cc1ccc(Br)cc1)c1ccc(N2CCC(Br)CC2)c([N+](=O)[O-])c1 (centres undefined) | 7 | 0 | -1 | 7 | · | -5
C[C@H](CO)N1C[C@H](C)[C@@H](CN(C)S(=O)(=O)c2ccccc2)Oc2c(NC(=O)CCC(F)(F)F)cccc2C1=O | · | 0 | 0 | 15 | · | 53*
CCOC(=O)c1ccc(NC(=S)N(CCCN2CCCCC2)Cc2ccco2)cc1 | 18 | 0 | 1 | 6 | 44* | -1
